# From PubChem BioAssay
# L3MBTL1 block: qHTS Assay for the Inhibitors of L3MBTL1; Potency, µM (titrated, usually from 57.1 µM), without a hit: at the top dose activity, negative = inhibition, most hits filed as inhibitors; Lethal(3)malignant brain tumor-like protein 1 (Homo sapiens), Q9Y468; AlphaScreen L3MBTL1–H3K9me1 peptide binding; 0.66% of 230,000 active; also: potency is read from the fitted curve at half-maximal effect; % is scaled to controls: 0 for no effect and ±100 for the full control effect; nearly all actives have a fitted effect of over 60% in size
#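 AlphaScreen proximity signal between nickel-chelate acceptor and streptavidin donor beads (final 10 ug/mL) reports binding of 50 nM L3MBTL1 to 75 nM biotin-H3 K9me1 peptide; complex incubated with compounds 30 min at room temperature; cefsulodin titration as control.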
# CBFb RUNX1 block: qHTS Assay for Compounds Blocking the Interaction Between CBF-beta and RUNX1 for the Treatment of Acute Myeloid Leukemia; AlphaScreen CBFb-His/RUNX1-biotin binding, biochemical; Potency, µM (doses to about 59.8 µM), without a hit: at the top dose activity, negative = inhibition, most hits filed as inhibitors; 230,000 tested, under 10 active; AID 1477, 2009; also: % of control where 0% means no effect
# Target sequence (Q01196 whole entry, looked up): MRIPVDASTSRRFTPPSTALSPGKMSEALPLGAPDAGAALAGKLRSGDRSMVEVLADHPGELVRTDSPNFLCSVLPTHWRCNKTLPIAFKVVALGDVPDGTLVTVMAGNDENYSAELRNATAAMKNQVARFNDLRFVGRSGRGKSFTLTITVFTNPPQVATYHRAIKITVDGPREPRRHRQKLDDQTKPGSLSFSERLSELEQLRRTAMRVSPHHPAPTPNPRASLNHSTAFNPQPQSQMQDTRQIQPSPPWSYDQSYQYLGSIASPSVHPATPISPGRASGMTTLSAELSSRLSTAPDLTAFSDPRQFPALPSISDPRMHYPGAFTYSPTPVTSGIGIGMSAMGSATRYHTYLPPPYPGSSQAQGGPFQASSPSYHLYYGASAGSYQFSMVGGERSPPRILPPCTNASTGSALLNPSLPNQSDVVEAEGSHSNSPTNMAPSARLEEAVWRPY
# Target sequence (Q13951 whole entry, looked up): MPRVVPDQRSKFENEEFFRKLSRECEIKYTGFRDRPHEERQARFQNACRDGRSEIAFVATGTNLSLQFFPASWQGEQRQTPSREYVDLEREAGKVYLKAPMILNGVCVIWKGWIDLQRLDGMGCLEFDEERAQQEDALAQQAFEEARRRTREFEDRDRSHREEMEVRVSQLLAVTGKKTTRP
#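 Bead-based AlphaScreen assay; binding partners His-tagged CBF-beta and biotinylated RUNX1 at 30 nM each. Compound exposure 15 min after a 20-min protein preincubation; bead step 90 min; all steps at room temperature.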
# MBNL1 CUG block: qHTS Assay for Inhibitors of MBNL1-poly(CUG) RNA binding; Muscleblind-like protein 1 (Homo sapiens), Q9NR56; TR-FRET MBNL1-His/biotin-(CUG)12 binding, 665/545 ratio; Potency, µM (top dose mostly 57.5 µM), without a hit: top-dose activity change, negative = inhibition, usual class: inhibitors; 0.036% of 280,000 active; active = well fitted inhibition curve with a large enough effect in the signal ratio, with a control signal flat, not every such curve was filed as active; inconclusive = small, poorly fitted or top-dose-only effect, or effect the other way, or a change in a side signal; inactive = no such curve, though single readings can be large or run the other way; the % refers to the signal ratio; also: potency is read from the fitted curve at half-maximal effect; % is scaled to controls: 0 for no effect and ±100 for the full control effect
#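 TR-FRET between His-tagged MBNL1 and biotin-(CUG)12 RNA, detected with Tb anti-His antibody (0.055 ng/ul) and streptavidin-XL665 (5 nM), 60 min at room temperature. Compounds titrated 92 nM to 58 uM; 665/545 nm ratio normalized to buffer and complex controls.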
# Eya2 inh: qHTS Assay for Inhibitors of the Phosphatase Activity of Eya2; recombinant Eya2, OMFP fluorescence dephosphorylation (OMFP is methylfluorescein phosphate); AID 488837, 2010; Potency, µM (doses to about 76.9 µM), for inactives: top-dose activity, negative = inhibition, usual class: inhibitors; 0.006% of 330,000 active; also: potency is read from the fitted curve at half-maximal effect; % is scaled to controls: 0 for no effect and ±100 for the full control effect
#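 Eya2 (0.2 uM) preincubated 10 min at ambient with compound, then OMFP substrate added at 50 uM; 10 min reaction in 50 mM HEPES pH 7.5, 50 mM NaCl, 5 uM MgCl2, 0.05% BSA, 1 mM DTT. Fluorescence read at Ex 485/Em 525 nm.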
# CtBP-E1A blk: qHTS Assay for Inhibitors of the CtBP/E1A Interaction; 0.49% of 340,000 active; CtBP / adenovirus E1A interaction (AlphaScreen); activity change, % (concentration not given with the values); AlphaScreen GST-E1A/His-CtBP binding, 1536-well; active compounds read low; in the data active = activity change below about -65%; inconclusive = mostly about -30% to -63%; also: % is scaled to controls: 0 for no effect and ±100 for the full control effect
#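 AlphaScreen with 125 nM GST-E1A and 125 nM His-CtBP (5X stocks) in Tris pH 8.0, 300 mM NaCl, BSA, Tween 20, TCEP. Compounds preincubated 2 h at 37 deg C, then glutathione donor/nickel acceptor beads added for 1 h at 37 deg C in dark.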
# Six1-Eya2 inh: qHTS Assay for Inhibitors of the Six1/Eya2 Interaction; 0.56% of 360,000 active; Homeobox protein SIX1 (Homo sapiens) + Protein phosphatase EYA2 (Homo sapiens), …; activity change, % (concentration not given with the values); AlphaScreen GST-Six1/His-Eya2 binding, biochemical; active compounds read low; AID 651725, 2012; in the data active = activity change below about -65%; inconclusive = mostly about -30% to -63%; also: % is scaled to controls: 0 for no effect and ±100 for the full control effect
#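 AlphaScreen with GST-Six1 and His-Eya2 (5X mix: 250 nM and 500 nM), glutathione donor and nickel acceptor beads; buffer 50 mM Tris pH 8.0, 300 mM NaCl, 1 mM TCEP; 1 h at 37 C in the dark.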
# Active calls of the source: *; ? = inconclusive; · = no result shown; ! = a repeat was not active; [ ] = remark or other dose. Rows were chosen to be rich in hits. Some 0.89% of all compounds tested hit in one or more screens of this group. Unless noted, calls follow the shape of the dose curve; as a rule, active = well fitted curve in the direction sought with a large enough effect; inconclusive = small, poorly fitted or top-dose-only effect, or another doubt; inactive = no such curve, though single readings can be large; an effect the other way counts as inactive or inconclusive.
SMILES,L3MBTL1 block,CBFb RUNX1 block,MBNL1 CUG block,Eya2 inh,CtBP-E1A blk,Six1-Eya2 inh
O=C(COC(=O)/C=C/c1ccco1)Nc1cc(S(=O)(=O)N2CCOCC2)ccc1Cl,-8%,·,·,9%,-18,-1
COc1cc(NC(=O)CN2C(=O)COc3ccc(S(=O)(=O)N4CCCCC4)cc32)cc(OC)c1,·,·,-4%,5%,-73*,?
CCC(=O)NC(c1ccc(OC)cc1)c1cc(Cl)c2cccnc2c1O (stereo not drawn),4%,0%,-5%,-4%,?,?
O=C(NC(=S)NNC(=O)c1ccccc1O)c1ccccc1,·,·,-1%,13%,-94*,-75*
O=C(O)c1cc(O)c2c(c1)[C@@H]([C@H]1c3cc(C(=O)O)cc(O)c3C(=O)c3c(O[C@@H]4O[C@H](CO)[C@@H](O)[C@H](O)[C@H]4O)cccc31)c1cccc(OC3O[C@H](CO)[C@@H](O)[C@H](O)[C@H]3O)c1C2=O (stereo partly drawn),0.16µM*,·,·,-33%,-29,-82*
CCC(=O)Nc1cccc(NC(=O)CSc2nc3c(c(=O)n(C)c(=O)n3C)n2C)c1,·,·,-11%,-6%,-7,-26
CCCCc1ccc(S(=O)(=O)NC(=O)C2(C)CCN2C(=O)CC2CC2)cc1 (stereo not drawn),·,·,·,·,-24,12
O=C1OC(Nc2nc(-c3ccc(F)cc3)cs2)c2ccccc21 (stereo not drawn),·,·,8%,13%,-3,-2
CCS(=O)(=O)c1ccc(OC)c(N=Nc2ccc(O)c3ncccc23)c1,·,·,?,-7%,-96*,-92*
O=C(NNC(=S)NC(=O)c1ccccc1)c1ccc([N+](=O)[O-])cc1,-7%[2.29 µM],·,?,-18%,·,5
O=C(O)CCN1C(=O)/C(=C\c2ccc(-c3nc4ccccc4s3)o2)SC1=S,·,-5%,3%,-24%,-75*,?
O=C(c1cc(COc2ccc3c(c2)CCCC3)on1)N1CCCC1,·,·,-3%,3%,·,·
COc1ccc(CC(=O)N/N=C/C=C/c2ccc3c(c2)OCO3)cc1OC,6%,-6%,·,?,-18,-69*
COc1cc(CC(=O)OCc2ccccc2F)cc(OC)c1OC,·,·,-3%,6%,13,-2
COc1cccc([C@@H]2Oc3ccc(Br)cc3C(=O)[C@H]2OC(=O)NS(=O)(=O)c2ccc(F)cc2)c1,·,4%,·,·,·,·
c1ccc2cc(OCCCn3ccnc3)ccc2c1,-1%,·,4%,4%,-19,-4
CS(=O)(=O)N1CCN(c2ccccc2[N+](=O)[O-])CC1,3%,1%,?,1%,·,4
Cc1ccc(C(=O)Oc2cc(C)n(C)c(=O)c2)cc1,-6%,0%,6%,-3%,-23,-95*
CC(=O)Nc1cccc(NC(=O)CSc2nn3c(=O)c(C)nnc3s2)c1,·,-1%,-1%,-3%,-88*,-73*
CC(C)C(N)c1csc(Nc2ccc(C(=O)NCCCO)cn2)n1 (stereo not drawn),·,·,·,·,-75*,?
O=C(O)COc1ccccc1/C=C1\SC(=S)N(/N=C/c2ccccc2O)C1=O,-15%,-4%,?,2%,?,-29
COc1cccc(/C=N/NC(=O)C(=O)N2CCCC2)c1O,22µM*,-5%,?,-9%,10,-89*
COc1ccc(NC(=O)CN(C)C(=O)c2cccc(-n3cccc3)c2)cc1,10µM*,·,·,-15%,-5,?
NC(CCc1ccccc1)c1csc(Nc2ccc(C(=O)NCCCO)cn2)n1 (stereo not drawn),·,·,·,·,-69*,?
COCCNc1nc(=S)[nH]c2cc(OC)c(OC)cc12,0%,7%,-8%,13%,-87*,-80*
SMILES,L3MBTL1 block,CBFb RUNX1 block,MBNL1 CUG block,Eya2 inh,CtBP-E1A blk,Six1-Eya2 inh
COc1cc(C2Nc3cccc4cccc(c34)N2)cc(OC)c1O,22µM*,6%,17%,-14%,8,-10
Cn1c(SCC(=O)N/N=C/C=C/c2ccco2)nc2ccccc21,22µM*,?,?,-7%,15,-20
O=C(COC(=O)C1CCN(S(=O)(=O)c2cccs2)CC1)c1ccc2c(c1)OCCO2,3%,11%,-3%,-4%,1,-3
Cc1ccc(NCc2ccc(O)c3ncccc23)cc1C,-19%,-3%,9%,-7%,-80*,-69*
O=[N+]([O-])c1ccc(C=Nc2ccc(Cl)c([N+](=O)[O-])c2)s1,?,-15%,?,8%,·,·
CC[C@H](CO)NCCN[C@@H](CC)CO,·,22%[21.7 µM],·,·,·,·
c1ccc(N=Nc2ccc3cccccc2-3)cc1,·,·,·,·,-90*,-98*
CCOc1ccccc1-n1c(SCC(N)=O)nnc1-c1ccccc1,-3%,3%,5%,7%,4,3
Cc1c(NC(=S)N/N=C\c2ccccc2O)c(=O)n(-c2ccccc2)n1C,?,?,16%,-3%,32,-90*
COc1ccc(/C=C/C(=O)O/N=C(\N)c2ccccn2)cc1OC,-6%,·,·,-12%,-73*,-9
C=CCn1c(SCC(=O)Nc2ncc(Cc3cc(C(F)(F)F)ccc3Cl)s2)nnc1-c1ccncc1,8%,5%,-4%,11%,6,5
CC(C)OC(=O)C(C(=O)C(F)(F)F)c1cc(NS(=O)(=O)c2ccc3ccccc3c2)c2ccccc2c1O (stereo not drawn),-12%,-1%,1%,-7%,-68*,?
Cc1cccc(C)c1NC(=S)N(CCN(C)C)C(C)c1ccccn1 (stereo not drawn),·,·,13%,-5%,-72*,-83*
CCC(=O)NC(c1ccccc1OC)c1ccc2cccnc2c1O (stereo not drawn),?,·,-4%,6%,?,-88*
Cc1nc2ccc(C(=O)N/N=C/c3ccccc3O)cc2[nH]1,·,·,?,-13%,-88*,-80*
